# Measured values published in ChEMBL document CHEMBL1961873, “Compounds: GSK PKIS; Assays: Nanosyn kinase panel” (2012).
# What was measured:
# [1] = target: Sphingosine kinase 1 (Homo sapiens) (UniProt Q9NYA1); settings: at 1 µM;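 further: mean SPHK1 inhibition value reported from the GSK PKIS kinase panel screen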
# [2] = target: T1, Sphingosine kinase 2 (Homo sapiens) (UniProt Q9NRA0); settings: at 0.1 µM
# T1 sequence (whole entry): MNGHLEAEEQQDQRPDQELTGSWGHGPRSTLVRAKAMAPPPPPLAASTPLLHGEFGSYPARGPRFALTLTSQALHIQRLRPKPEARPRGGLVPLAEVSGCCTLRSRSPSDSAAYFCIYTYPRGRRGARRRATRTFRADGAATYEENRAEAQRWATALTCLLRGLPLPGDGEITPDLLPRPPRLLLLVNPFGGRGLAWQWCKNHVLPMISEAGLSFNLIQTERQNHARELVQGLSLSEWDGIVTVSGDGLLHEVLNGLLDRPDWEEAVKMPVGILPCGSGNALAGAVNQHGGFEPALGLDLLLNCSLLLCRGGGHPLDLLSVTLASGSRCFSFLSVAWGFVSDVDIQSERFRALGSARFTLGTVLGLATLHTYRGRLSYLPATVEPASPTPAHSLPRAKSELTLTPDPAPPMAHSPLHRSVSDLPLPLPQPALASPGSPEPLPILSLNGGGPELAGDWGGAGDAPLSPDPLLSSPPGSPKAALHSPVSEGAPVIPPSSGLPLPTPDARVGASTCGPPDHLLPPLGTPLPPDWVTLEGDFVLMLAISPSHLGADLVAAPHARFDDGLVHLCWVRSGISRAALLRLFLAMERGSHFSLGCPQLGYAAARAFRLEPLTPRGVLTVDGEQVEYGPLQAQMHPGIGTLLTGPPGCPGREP
# [3] = target: T1, Sphingosine kinase 2 (Homo sapiens); settings: at 1 µM
# [4] = target: Casein kinase II subunit alpha (Homo sapiens) (UniProt P68400); settings: at 0.1 µM
# Casein kinase II subunit alpha (Homo sapiens), sequence (P68400 whole entry, looked up): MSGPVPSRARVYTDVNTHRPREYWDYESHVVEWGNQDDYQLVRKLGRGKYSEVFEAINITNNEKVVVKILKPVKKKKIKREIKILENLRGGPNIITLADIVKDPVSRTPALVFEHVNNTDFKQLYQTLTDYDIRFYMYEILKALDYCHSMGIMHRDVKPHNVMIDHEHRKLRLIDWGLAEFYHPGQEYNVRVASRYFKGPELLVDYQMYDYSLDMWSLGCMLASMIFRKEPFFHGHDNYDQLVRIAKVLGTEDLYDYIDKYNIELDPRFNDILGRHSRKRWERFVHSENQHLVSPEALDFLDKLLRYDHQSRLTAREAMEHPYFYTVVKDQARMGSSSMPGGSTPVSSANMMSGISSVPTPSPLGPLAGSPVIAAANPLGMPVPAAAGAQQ
# [5] = target: Casein kinase II subunit alpha (Homo sapiens) (UniProt P68400); settings: at 1 µM
# [6] = target: T2, Inhibitor of nuclear factor kappa-B kinase subunit alpha (Homo sapiens) (UniProt O15111); settings: at 0.1 µM
# T2 sequence (whole entry): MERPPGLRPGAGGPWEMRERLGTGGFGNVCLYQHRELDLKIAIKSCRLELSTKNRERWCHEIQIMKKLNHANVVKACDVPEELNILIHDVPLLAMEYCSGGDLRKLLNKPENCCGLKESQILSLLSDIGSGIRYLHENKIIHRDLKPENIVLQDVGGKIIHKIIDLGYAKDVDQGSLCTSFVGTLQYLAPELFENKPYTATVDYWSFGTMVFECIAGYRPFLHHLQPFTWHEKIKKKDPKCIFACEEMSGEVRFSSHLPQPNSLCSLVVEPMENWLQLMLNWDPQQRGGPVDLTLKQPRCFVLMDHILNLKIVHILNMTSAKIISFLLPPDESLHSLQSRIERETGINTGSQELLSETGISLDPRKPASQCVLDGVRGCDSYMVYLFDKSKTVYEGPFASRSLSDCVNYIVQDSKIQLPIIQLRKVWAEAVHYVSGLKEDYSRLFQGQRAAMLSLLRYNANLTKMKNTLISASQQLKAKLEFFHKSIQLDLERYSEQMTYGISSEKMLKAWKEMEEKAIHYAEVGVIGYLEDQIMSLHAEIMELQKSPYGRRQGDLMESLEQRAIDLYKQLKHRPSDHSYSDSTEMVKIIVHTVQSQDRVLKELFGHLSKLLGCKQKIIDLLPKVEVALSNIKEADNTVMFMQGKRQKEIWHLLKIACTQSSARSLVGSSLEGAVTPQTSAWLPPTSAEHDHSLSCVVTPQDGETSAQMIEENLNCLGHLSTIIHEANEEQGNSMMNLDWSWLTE
# [7] = target: T2, Inhibitor of nuclear factor kappa-B kinase subunit alpha (Homo sapiens); settings: at 1 µM
# [8] = target: T3, Inhibitor of nuclear factor kappa-B kinase subunit beta (Homo sapiens) (UniProt O14920); settings: at 0.1 µM
# T3 sequence (whole entry): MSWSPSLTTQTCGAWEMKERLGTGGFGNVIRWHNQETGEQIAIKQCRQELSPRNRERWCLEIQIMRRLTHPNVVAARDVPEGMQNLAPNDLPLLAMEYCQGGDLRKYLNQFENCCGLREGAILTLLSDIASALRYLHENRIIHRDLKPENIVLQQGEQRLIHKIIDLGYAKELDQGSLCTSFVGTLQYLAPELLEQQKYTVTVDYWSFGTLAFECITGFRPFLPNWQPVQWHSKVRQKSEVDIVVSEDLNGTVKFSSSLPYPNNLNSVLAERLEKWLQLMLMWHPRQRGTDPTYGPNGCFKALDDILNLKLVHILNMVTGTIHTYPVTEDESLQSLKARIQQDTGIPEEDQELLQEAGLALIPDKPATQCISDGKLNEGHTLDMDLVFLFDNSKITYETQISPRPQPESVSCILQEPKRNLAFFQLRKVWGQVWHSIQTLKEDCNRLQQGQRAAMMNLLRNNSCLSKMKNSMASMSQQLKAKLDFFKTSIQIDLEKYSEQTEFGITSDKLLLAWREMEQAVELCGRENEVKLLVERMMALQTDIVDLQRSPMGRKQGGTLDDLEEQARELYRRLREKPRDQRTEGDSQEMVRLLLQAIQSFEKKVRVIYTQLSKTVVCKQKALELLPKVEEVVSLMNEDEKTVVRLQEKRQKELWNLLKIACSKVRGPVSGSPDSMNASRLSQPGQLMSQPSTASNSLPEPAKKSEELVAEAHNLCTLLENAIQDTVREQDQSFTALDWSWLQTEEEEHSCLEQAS
# [9] = target: T3, Inhibitor of nuclear factor kappa-B kinase subunit beta (Homo sapiens); settings: at 1 µM
# [10] = target: T4, Inhibitor of nuclear factor kappa-B kinase subunit epsilon (Homo sapiens) (UniProt Q14164); settings: at 0.1 µM
# T4 sequence (whole entry): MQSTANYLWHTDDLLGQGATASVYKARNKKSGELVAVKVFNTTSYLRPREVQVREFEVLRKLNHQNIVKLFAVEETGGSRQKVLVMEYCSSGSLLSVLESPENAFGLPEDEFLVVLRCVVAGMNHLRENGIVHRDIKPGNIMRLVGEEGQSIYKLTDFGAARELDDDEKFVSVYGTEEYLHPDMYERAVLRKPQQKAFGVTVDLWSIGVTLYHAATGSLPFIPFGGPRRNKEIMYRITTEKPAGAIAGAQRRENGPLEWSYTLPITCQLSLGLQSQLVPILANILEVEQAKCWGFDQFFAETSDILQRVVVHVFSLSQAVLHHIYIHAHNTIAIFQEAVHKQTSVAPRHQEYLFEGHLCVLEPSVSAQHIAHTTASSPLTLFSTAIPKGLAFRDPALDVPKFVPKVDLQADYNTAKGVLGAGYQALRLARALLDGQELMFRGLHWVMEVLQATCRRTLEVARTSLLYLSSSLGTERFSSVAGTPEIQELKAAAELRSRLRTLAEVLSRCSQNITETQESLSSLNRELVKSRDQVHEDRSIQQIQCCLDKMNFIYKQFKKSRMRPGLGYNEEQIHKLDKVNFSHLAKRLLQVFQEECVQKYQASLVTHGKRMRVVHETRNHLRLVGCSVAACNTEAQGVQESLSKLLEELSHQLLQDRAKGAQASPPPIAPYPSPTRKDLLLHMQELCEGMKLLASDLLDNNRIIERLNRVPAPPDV
# [11] = target: T4, Inhibitor of nuclear factor kappa-B kinase subunit epsilon (Homo sapiens); settings: at 1 µM
# [12] = target: T5, Serine/threonine-protein kinase Nek1 (Homo sapiens) (UniProt Q96PY6); settings: at 0.1 µM
# T5 sequence (whole entry): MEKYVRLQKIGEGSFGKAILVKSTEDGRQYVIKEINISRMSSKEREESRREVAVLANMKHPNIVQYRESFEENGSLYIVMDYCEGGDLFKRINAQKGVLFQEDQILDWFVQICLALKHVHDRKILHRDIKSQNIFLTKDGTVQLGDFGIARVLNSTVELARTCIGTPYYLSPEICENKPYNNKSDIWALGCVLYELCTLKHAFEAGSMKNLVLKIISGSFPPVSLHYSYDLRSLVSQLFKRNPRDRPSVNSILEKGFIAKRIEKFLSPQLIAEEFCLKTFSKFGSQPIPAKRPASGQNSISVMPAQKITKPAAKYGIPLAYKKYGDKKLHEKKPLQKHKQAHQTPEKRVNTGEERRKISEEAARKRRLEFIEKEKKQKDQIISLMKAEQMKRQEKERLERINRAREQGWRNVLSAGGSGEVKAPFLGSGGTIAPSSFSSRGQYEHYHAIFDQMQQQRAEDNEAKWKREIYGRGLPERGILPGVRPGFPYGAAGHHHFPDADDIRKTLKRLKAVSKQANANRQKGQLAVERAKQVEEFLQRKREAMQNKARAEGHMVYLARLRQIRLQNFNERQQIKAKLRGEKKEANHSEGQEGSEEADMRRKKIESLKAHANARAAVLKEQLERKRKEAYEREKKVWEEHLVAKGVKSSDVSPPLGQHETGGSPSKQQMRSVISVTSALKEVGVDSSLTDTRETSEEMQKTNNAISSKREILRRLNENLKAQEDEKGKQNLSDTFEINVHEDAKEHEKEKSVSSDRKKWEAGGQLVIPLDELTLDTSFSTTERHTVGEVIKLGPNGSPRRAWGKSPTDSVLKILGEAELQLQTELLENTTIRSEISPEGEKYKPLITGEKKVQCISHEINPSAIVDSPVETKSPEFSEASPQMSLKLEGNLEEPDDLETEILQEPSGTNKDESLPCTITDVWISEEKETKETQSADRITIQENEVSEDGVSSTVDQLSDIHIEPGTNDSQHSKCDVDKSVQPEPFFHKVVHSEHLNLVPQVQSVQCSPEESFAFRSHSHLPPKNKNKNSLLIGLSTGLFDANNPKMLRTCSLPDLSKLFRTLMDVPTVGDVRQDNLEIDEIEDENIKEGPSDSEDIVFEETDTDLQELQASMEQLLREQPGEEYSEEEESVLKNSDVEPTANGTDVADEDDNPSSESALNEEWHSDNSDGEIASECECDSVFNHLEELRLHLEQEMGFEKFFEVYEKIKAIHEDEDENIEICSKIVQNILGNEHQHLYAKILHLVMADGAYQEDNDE
# [13] = target: T5, Serine/threonine-protein kinase Nek1 (Homo sapiens); settings: at 1 µM
# [14] = target: T6, Serine/threonine-protein kinase Nek2 (Homo sapiens) (UniProt P51955); settings: at 0.1 µM
# T6 sequence (whole entry): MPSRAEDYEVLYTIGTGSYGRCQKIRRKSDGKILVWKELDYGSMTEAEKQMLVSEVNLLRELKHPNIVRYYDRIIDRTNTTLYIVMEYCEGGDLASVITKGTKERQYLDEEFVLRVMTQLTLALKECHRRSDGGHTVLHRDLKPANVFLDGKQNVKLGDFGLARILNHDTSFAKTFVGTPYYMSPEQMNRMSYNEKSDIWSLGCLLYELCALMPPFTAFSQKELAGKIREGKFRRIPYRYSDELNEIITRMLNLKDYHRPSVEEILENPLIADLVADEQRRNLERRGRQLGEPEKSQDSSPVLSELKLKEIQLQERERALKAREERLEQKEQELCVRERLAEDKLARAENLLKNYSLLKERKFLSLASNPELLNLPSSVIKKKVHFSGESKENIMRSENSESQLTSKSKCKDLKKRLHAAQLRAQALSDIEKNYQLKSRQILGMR
# [15] = target: T6, Serine/threonine-protein kinase Nek2 (Homo sapiens); settings: at 1 µM
# [16] = target: Serine/threonine-protein kinase Nek6 (Homo sapiens) (UniProt Q9HC98); settings: at 0.1 µM
# Serine/threonine-protein kinase Nek6 (Homo sapiens), sequence (Q9HC98 whole entry): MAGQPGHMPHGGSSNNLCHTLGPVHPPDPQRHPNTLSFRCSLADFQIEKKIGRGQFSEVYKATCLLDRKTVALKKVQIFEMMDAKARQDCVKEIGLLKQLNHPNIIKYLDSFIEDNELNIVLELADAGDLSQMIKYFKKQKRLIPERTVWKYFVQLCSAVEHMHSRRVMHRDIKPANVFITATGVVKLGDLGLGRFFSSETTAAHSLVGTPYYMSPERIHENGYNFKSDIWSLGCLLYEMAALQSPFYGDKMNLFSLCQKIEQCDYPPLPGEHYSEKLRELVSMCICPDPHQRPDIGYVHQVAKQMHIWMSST
# [17] = target: Serine/threonine-protein kinase Nek6 (Homo sapiens) (UniProt Q9HC98); settings: at 1 µM
# [18] = target: Serine/threonine-protein kinase Nek7 (Homo sapiens) (UniProt Q8TDX7); settings: at 0.1 µM
# Serine/threonine-protein kinase Nek7 (Homo sapiens), sequence (Q8TDX7 whole entry, looked up): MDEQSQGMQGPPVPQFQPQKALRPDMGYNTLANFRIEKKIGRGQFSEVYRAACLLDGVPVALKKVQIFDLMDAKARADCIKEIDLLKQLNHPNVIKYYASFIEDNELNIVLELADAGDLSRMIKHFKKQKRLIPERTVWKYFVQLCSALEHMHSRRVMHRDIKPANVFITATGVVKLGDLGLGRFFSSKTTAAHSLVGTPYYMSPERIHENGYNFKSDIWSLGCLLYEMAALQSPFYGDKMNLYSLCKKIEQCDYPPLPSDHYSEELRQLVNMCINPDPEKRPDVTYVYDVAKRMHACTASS
# [19] = target: Serine/threonine-protein kinase Nek7 (Homo sapiens) (UniProt Q8TDX7); settings: at 1 µM
# [20] = target: T7, Serine/threonine-protein kinase Nek9 (Homo sapiens) (UniProt Q8TD19); settings: at 0.1 µM;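 further: reported value is the mean percent inhibition of NEK9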
# T7 sequence (whole entry): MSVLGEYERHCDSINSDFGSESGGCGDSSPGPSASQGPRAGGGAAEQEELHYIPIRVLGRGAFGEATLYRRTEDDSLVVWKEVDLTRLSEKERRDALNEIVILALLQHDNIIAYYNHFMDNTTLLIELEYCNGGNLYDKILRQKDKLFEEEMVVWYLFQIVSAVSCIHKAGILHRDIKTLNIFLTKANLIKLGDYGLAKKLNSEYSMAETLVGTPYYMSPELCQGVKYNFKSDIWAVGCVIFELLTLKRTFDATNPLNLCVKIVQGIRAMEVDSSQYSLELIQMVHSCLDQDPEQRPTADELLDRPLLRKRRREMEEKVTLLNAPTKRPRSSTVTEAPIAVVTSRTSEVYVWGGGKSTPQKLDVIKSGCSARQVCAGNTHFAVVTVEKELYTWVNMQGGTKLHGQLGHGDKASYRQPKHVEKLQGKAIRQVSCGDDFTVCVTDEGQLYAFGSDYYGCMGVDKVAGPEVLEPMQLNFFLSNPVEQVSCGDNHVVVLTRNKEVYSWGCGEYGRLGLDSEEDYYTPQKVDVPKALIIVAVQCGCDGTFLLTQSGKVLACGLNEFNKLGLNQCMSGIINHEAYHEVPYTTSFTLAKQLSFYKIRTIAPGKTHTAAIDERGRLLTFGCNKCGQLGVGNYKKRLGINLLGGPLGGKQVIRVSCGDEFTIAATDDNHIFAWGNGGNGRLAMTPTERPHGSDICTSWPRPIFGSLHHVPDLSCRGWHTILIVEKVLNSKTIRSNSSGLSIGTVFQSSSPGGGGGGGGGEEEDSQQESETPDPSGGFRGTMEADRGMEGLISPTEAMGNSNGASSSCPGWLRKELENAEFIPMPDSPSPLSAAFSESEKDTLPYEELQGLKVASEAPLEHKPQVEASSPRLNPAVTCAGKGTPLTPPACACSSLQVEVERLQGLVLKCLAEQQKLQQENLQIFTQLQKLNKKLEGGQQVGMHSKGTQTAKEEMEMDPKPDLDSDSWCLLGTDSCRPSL
# Sphingosine kinase 1 (Homo sapiens), sequence (Q9NYA1 whole entry): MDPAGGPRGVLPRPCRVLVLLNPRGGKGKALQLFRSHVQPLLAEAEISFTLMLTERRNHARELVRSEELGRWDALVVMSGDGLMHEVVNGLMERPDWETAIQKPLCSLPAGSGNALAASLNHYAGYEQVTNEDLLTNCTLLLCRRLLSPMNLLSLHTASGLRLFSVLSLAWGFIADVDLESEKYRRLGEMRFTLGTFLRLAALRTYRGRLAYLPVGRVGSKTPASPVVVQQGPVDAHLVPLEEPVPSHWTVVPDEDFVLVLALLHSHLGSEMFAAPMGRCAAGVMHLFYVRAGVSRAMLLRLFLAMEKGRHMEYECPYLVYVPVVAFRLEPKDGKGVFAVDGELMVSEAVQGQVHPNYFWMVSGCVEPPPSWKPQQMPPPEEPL
Compound,inhibition [1],inhibition [2],inhibition [3],inhibition [4],inhibition [5],inhibition [6],inhibition [7],inhibition [8],inhibition [9],inhibition [10],inhibition [11],inhibition [12],inhibition [13],inhibition [14],inhibition [15],inhibition [16],inhibition [17],inhibition [18],inhibition [19],inhibition [20]
Cc1nnc(-c2ccc(C)c(-c3ccc(C(=O)Nc4cccc(C#N)c4)cc3)c2)o1,0%,0%,1.55%,1.51%,6.5%,7.7%,4%,3.09%,8.71%,3.28%,6.02%,1.56%,4.44%,3.25%,2.64%,1.65%,0.35%,3.44%,3.07%,5.36%
CC(C)=Cc1cccc2c1/C(=N/Nc1ccc(S(N)(=O)=O)cc1)C(=O)N2,3.96%,0.66%,0.76%,1.84%,10.6%,3.49%,3%,1.01%,2.88%,5.72%,21.9%,0.48%,2.3%,-1.83%,-0.31%,1.86%,0.97%,-1.18%,-0.48%,4.67%
